Sampled rows, rich in hits. Any-hit rate of the full collection: about 5.3%.
Sfp inh: qHTS Assay for Inhibitors of Bacillus subtilis Sfp phosphopantetheinyl transferase (PPTase). Potency, µM, for the others: largest response in the series, negative = inhibition, most hits filed as inhibitors. Biochemical Sfp PPTase activity, qHTS. AID 1490, 2009. 4'-phosphopantetheinyl transferase ffp (Bacillus subtilis), Q9F4F7. 310,000 compounds, 3.5% hits;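 further: the enzyme is Sfp with the accession as filed and its product quenches rhodamine fluorescence; potency means the concentration at half of the fitted maximal effect; 0% = enzyme reaction without inhibitor and -100% = no enzyme wells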
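Reaction rates are the 30-min fluorescence difference (ex 525, em 598 nm) in wells containing 15 nM Sfp, 5 uM rhodamine-CoA and 12.5 uM BHQ-2-YbbR at pH 7.6 with 10 mM MgCl2.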
Tau fluor cs: Counterscreen qHTS for Inhibitors of Tau Fibril Formation, Fluorescence Polarization; Potency, µM (top dose mostly 57.7 µM), for the others: at the highest dose activity change, negative = decrease; 280,000 compounds, 0.93% hits; tau K18 P301L Alexa594 fluorescence, heparin fibrillization; AID 1463, 2008; further: potency means the concentration at half of the fitted maximal effect; nearly all actives have a fitted effect of over 55% in size
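Human tau K18 P301L (15 uM unlabeled, 0.24 uM Alexa 594-labeled) in 100 mM sodium acetate pH 7 with 20 uM heparin, 6 hr at 37 C. ThT 30 uM added, 1 hr ambient; Alexa 594 FP and total fluorescence read at 555/632 nm.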
Tau FP inhib: qHTS for Inhibitors of Tau Fibril Formation, Fluorescence Polarization | Microtubule-associated protein tau (Homo sapiens), P10636 | 280,000 compounds, 0.39% hits | AID 1468, 2008 | K18 P301L tau heparin fibrillization, Alexa594 FP, 6 h | Potency, µM (doses to about 57.7 µM), inactives show top-dose activity, negative = inhibition, usual class: inhibitors; further: potency means the concentration at half of the fitted maximal effect; nearly all actives have a fitted effect of over 55% in size
Target sequence (P10636 561-689 P618L limits assumed): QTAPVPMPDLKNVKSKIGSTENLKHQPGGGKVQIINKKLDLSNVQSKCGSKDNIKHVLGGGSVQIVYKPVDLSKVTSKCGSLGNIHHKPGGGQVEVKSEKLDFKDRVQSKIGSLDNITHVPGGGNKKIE
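Heparin (20 uM) drove fibril formation of recombinant tau K18 P301L, 15 uM unlabeled with 0.24 uM Alexa 594 label, for 6 hr at 37 C in 100 mM sodium acetate pH 7. Fluorescence polarization (555/632 nm) read 1 hr after 30 uM ThT.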
FBPA coupling cs: qHTS Assay for Inhibitors of Fructose-1,6-bisphosphate Aldolase from Giardia Lamblia: Coupling assay counterscreen. coupling enzyme system counterscreen, AmpLite Red fluorescence. activity change, negative = inhibition, % at 58.2 µM, hits read low. 290,000 compounds, 0.67% hits; in the data active means activity change below about -30%
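Activity here indicates interference with the coupling reaction, not aldolase inhibition. Compounds at 57.5 uM final met coupling enzymes for 10 min at RT; substrate and AmpLite Red detection followed, with a 525/598 nm fluorescence read after 20 min.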
Tau fibril ThT: qHTS for Inhibitors of Tau Fibril Formation, Thioflavin T Binding; recombinant tau K18 P301L (four-repeat tau fragment), heparin-induced fibrillization, ThT fluorescence; Potency, µM (series often up to 57.4 µM), without a hit: top-dose activity, negative = inhibition, hits mostly inhibitors; 270,000 compounds, 2.1% hits; AID 1460, 2008; further: potency means the concentration at half of the fitted maximal effect; nearly all actives have a fitted effect of over 55% in size
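Recombinant human tau K18 fragment […] carrying P301L, 15 uM unlabeled plus 0.24 uM Alexa 594-labeled, was fibrillized with 20 uM heparin in 100 mM sodium acetate pH 7 for 6 hr at 37 C; 30 uM ThT fluorescence read after 1 hr.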
JMJD2E inh: qHTS Assay for Inhibitors of Human Jumonji Domain Containing 2E (JMJD2E) | JMJD2E catalytic domain, FDH-coupled NADH fluorescence (FDH is formaldehyde dehydrogenase) | Potency, µM (doses to about 57.1 µM), inactives show top-dose activity change, negative = inhibition, usual class: inhibitors | 230,000 compounds, 1.6% hits | AID 2147, 2009; active means well fitted inhibition curve with a large enough effect, not every such curve was filed as active; inconclusive means small, poorly fitted or top-dose-only effect, or another doubt; inactive means no such curve, though single readings can be large or run the other way;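 further: potency means the concentration at half of the fitted maximal effect; 0% = wells with enzyme and -100% = buffer wells without enzyme; nearly all actives have a fitted effect of over 50% in size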
Target sequence (B2RXH2 1-337 limits assumed): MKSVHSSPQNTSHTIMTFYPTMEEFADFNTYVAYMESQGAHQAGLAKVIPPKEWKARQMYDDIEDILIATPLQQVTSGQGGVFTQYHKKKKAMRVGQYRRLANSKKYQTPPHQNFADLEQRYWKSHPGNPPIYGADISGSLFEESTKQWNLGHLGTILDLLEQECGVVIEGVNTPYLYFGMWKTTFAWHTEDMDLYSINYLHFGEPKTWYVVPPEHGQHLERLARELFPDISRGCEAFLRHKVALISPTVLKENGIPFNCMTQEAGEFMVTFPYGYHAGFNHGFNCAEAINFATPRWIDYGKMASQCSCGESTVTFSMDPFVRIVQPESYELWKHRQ
Numbers without * were called inactive; ? = inconclusive; . = not tested or not shown; [ ] = another dose, or the depositor's remark. Unless noted, the call rests on the fitted dose curve; in most records, active means well fitted curve in the direction sought with a large enough effect; inconclusive means small, poorly fitted or top-dose-only effect, or another doubt; inactive means no such curve, though single readings can be large; an effect the other way counts as inactive or inconclusive. Unless noted, on the % scale 0 is the no-effect control and ±100 the full control effect.

SMILES | Sfp inh | Tau fluor cs | Tau FP inhib | FBPA coupling cs | Tau fibril ThT | JMJD2E inh
COc1ccc(Nc2nc(-c3ccc(C)cc3)nc3ccccc23)c(OC)c1 | . | 7.94µM*[quencher] | -0.6% | . | ? | .
CCC(=O)N(CCC(c1ccco1)C(C)C)Cc1ccccc1 (centres undefined) | 44.7µM* | -0.9% | -10.9% | 4.7 | -13.6% | -12.9%
C[C@H]1Cc2c(COc3ccccc3)nc3c(c2CO1)CN(S(=O)(=O)c1ccc(C#N)cc1)CC3 | 8.2% | -21.3%[11.6 µM] | -3.5%[11.6 µM] | 0.6 | -12.8%[11.5 µM] | -1.3%[11.4 µM]
COCCCNC(=O)/C=C1\Sc2ccccc2N(Cc2ccccc2F)C1=O | 8.6% | -10.7% | 10.1% | -0.9 | -6.9% | ?
C/C=C/OC(=O)NC(c1ccccc1)[C@@]1(C(=O)OC)CCCC1=O (some centres undefined) | 11.7% | -4.5%[11.6 µM] | 2.4%[11.6 µM] | 0.2 | -6.1%[11.5 µM] | .
Nc1c(C(=O)Nc2ccccc2)sc2ncc([N+](=O)[O-])cc12 | 19.1% | -12.2% | 4.6% | 1.2 | ? | 0.8%
CNC(=S)Nc1ccccc1-c1ccccc1 | 2.6% | 3.9% | -2.8% | -0.8 | 4.5% | 1.9%
O=C1NC(=O)/C(=C/c2ccc(N3CCOCC3)o2)N1 | 31.6µM* | -17.8% | -14.4% | -29.5 | ? | -17.0%
Cc1nc(Nc2ccccc2)sc1C(=O)c1ccccc1 | 0.2% | ? | 13.6% | 6.6 | ? | 0.5%
CC1(C(=O)O)COC(c2ccc([N+](=O)[O-])cc2)OC1 (centres undefined) | 11.3% | -9.2% | -14.1% | 1.4 | -9.1% | 5.6%
CC(C)(C)c1ccc(OCc2ccc(C(=O)N/N=C/c3ccc(O)c(O)c3)cc2)cc1 | -8.5% | 15.8µM*[quencher] | 13.9% | -6.3 | ? | ?
COC(=O)[C@H](Cc1ccccc1)NC(=O)O[C@H]1C(=O)c2cc(OC)ccc2O[C@@H]1c1ccc(OC)c(Br)c1 | -5.3% | -8.2% | 2.2% | -1.9 | -12.6% | ?
Cc1ccc2oc(=O)n(Cc3ccccc3OC(C)C)c2c1 | -15.3% | -2.7% | -1.5% | 9.4 | 4.4% | 2.6%
COc1ccc(-c2nc3cnc(N(C)C)nc3n(CCc3ccccc3)c2=O)cc1 | 10.9% | . | . | 2.0 | . | .
CCCCn1c(SCC(N)=O)nc2ccc(N3CCOCC3)cc2c1=O | ? | -13.5% | 0.5% | -40.3* | -7.4% | ?
N#C/C(=C\c1cccnc1)c1nc2c(s1)CCCC2 | 9.7% | -0.7% | 5.3% | 0.4 | -16.8% | ?
CC(=O)c1ccc(NC(=S)NC(C)c2ccc(Cl)cc2Cl)cc1 (centres undefined) | 4.2% | 14.1µM*[quencher] | 31.6µM* | 1.4 | 9.3% | -20.6%
COc1ccc(-c2cc3nc(C)c(CCC(=O)N4CCN(c5ccccn5)CC4)c(C)n3n2)c(OC)c1 | 11.1% | -1.1% | -3.6% | 1.9 | -13.8% | 12.6µM*
COc1ccc(CCn2c(NN=C(C)C)nc3c2c(=O)[nH]c(=O)n3C)cc1 | 56.2µM* | ? | ? | -24.2 | 22.4µM* | ?
CCOc1ccccc1NC(=O)c1ccc2[nH]c(C)c(C)c2c1 | 10.3% | . | . | -7.5 | . | .
CC(=Nc1cccc(C)c1)c1sc2ccccc2c1O | -4.6% | ? | 13.4% | 3.2 | ? | -9.9%
CNC(=S)N/N=C(\C)c1cccc([N+](=O)[O-])c1 | 56.2µM* | -8.9% | -7.9% | 2.2 | -7.7% | -6.2%
C=CCSC1=N/C(=C\c2cc(OCC)c(OC(C)=O)c([N+](=O)[O-])c2)C(=O)S1 | 56.2µM* | 12.3% | 6.5% | -0.1 | 13.3% | 4.3%
CCOC(=O)COc1ccc(/C=C2/SC(=Nc3ccccc3)N(Cc3cccnc3)C2=O)cc1OC | ? | -13.2% | -5.4% | 2.1 | ? | 2.1%
CC1(C)Cc2c(sc(NC(=O)c3ccccc3)c2C(=O)O)CO1 | -20.7% | -12.6% | -6.1% | -18.7 | ? | ?
SMILES | Sfp inh | Tau fluor cs | Tau FP inhib | FBPA coupling cs | Tau fibril ThT | JMJD2E inh
O=C(O)CC/C(=C\c1ccc(N2CCOCC2)c([N+](=O)[O-])c1)c1nc2ccccc2s1 | 17.2% | -12.1% | -3.5% | 1.0 | 7.94µM* | -0.6%
c1ccc(CN=C2NN=C(c3ccccc3)CS2)cc1 | -2.2% | -16.7% | -5.6% | 1.4 | ? | -10.0%
O=C(Nc1ccc([N+](=O)[O-])cc1)Nc1ccc2c(c1)OCCO2 | ? | 8.91µM*[quencher] | ? | 0.0 | ? | -1.7%
Cc1ccc(CN2CCCn3nc(C(=O)NCc4ccc(N(C)C)cc4)cc3C2=O)cc1 | . | 0.7% | 7.4% | . | 1.2% | .
CN1CCCN(Cc2ccccc2Br)CC1 | 79.4µM* | . | . | -0.3 | . | .
COc1cccc(/C=N/NC(=O)CNC(=O)CCc2ccccc2)c1O | -1.8% | -5.8% | 1.3% | 6.5 | -9.9% | 3.98µM*
COc1ccc(OC)c(-n2c(-c3ccccc3)n[nH]c2=S)c1 | -10.4% | -5.4% | 0.4% | 2.1 | -7.1% | -25.5%
COc1ccc(NC(=O)C(=O)NCC(c2cccnc2)N2CCc3ccccc3C2)cc1 (centres undefined) | . | ? | ? | . | 14.1µM* | .
Cc1cccc(NC(=O)C2C3C=CC(O3)C2C(=O)O)c1 (centres undefined) | 2.7% | . | . | 4.2 | . | .
Cc1ccc(-c2nnn(CC(=O)N(Cc3ccccc3F)C(C(=O)NC3CCCC3)c3ccncc3)n2)o1 (centres undefined) | 28.2µM* | -2.5% | 6.7% | -4.2 | -6.4% | -18.4%
CCOc1cc2c(C#N)c(N3CCCCC3)nc(N)c2c(N)n1 | ? | ? | 13.8% | -48.1* | ? | ?
COc1ccc(NS(=O)(=O)c2cc([N+](=O)[O-])ccc2N/N=C\c2c(C)[nH]c3ccccc23)cc1 | 16.8% | 3.16µM*[quencher] | 5.5% | 0.2 | 2.51µM* | -6.5%
C/C(=N\NC(=O)CCC(=O)O)c1c(-c2ccccc2)c2cc(Br)ccc2[nH]c1=O | 19.8% | 3.4% | 5.5% | 0.5 | . | -8.1%
O=C(NNc1c2ccccc2nc2ccccc12)c1ccccc1O | ? | 6.31µM*[quencher] | -0.6% | -0.2 | 2.24µM* | ?
CCCN(CCC)C1CC(=O)N(Cc2ccccc2)C1=O (centres undefined) | ? | 4.1% | 2.7% | 1.9 | -6.5% | -6.6%
COc1ccc(Nc2c(-c3ccc(C)o3)nc3cc(C)ccn23)cc1 | . | ? | -2.3% | . | ? | .

Compound activity: PubChem BioAssay, National Center for Advancing Translational Sciences (NCATS)
